Source: PubChem BioAssay (EPA / NIEHS)
Records with an inconclusive call do not appear. The source made the active and inactive calls. Rule for the calls: active = hit-call score of the fitted dose curve at least 0.9, where 1 is the maximum; inconclusive = response in the unintended direction; inactive = score below 0.9.

read-out: Cytochrome P450 3A4 (Homo sapiens) (UniProt P08684); experiment: CLD_CYP3A4_48hr: CellzDirect (CLD) Gene Expression Assay for xenobiotic metabolism (CYP3A4) at 48 hours (AID 2283698)
Protocol: CLD_48hr is a cell-based, multiplexed-readout assay that uses hepatocyte, a human liver primary cell, with measurements taken at 48 hours after chemical dosing in a 96-well plate.CLD_CYP3A4_48hr is one of 16 assay component(s) measured or calculated from the CLD_48hr assay. It is designed to make measurements of mRNA induction, a form of inducible reporter, as detected with chemiluminescence signals by Quantitative Nuclease Protection Assay (qNPA) technology.Data from the assay component CLD_CYP3A4_48hr was analyzed at the endpoint, CLD_CYP3A4_48hr, in the positive analysis fitting direction relative to DMSO as the negative control and baseline of activity. Using a type of inducible reporter, gain-of-signal activity can be used to understand changes in the reporter gene as they relate to the gene CYP3A4. Furthermore, this assay endpoint can be referred to as a primary readout. To generalize the intended target to other relatable targets, this assay endpoint is annotated to the cyp intended target family, where subfamily is xenobiotic metabolism.
Human hepatocyte cultures were treated daily for two consecutive days with fresh dosing solutions containing appropriate concentrations of the 320 ToxCast chemicals (chemical identities were blinded to CellzDirect and other ToxCast collaborators), vehicle control (0.2% DMSO), and positive control inducers as summarized in Table 1. Due to the large number of treatment groups and chemicals examined, the ToxCast chemicals were divided into two groups (spanning two independent cultures of hepatocytes from separate donor preparations (Hu778: ToxCast plates 1 and 2; Hu776: ToxCast plates 3 and 4). Each preparation of human hepatocyte cultures was treated with respective vehicle control, medium only control, set of six positive controls/reference chemicals for the five hepatic receptor pathways, and a subset of eight of the ToxCast chemicals (indoxacarb, pyrithiobac-sodium, norflurazon, cyhalofop-butyl, methomyl, thiram, acetochlor, and propiconazole). These replicate data, coupled with internal replicates designed within the blinded ToxCast chemical library, provided additional data to evaluate interindividual differences between hepatocyte preparations and their potential impact on chemical profiles.Cell morphology and integrity were evaluated using phase-contrast microscopy as an indicator of hepatocyte cell health (Tyson & Green, 1987). Cultures for each treatment group (i.e., media, vehicle [0.2% DMSO], positive control inducers [multiple concentrations], and the ToxCast chemicals [multiple concentrations]) were observed and cell morphology was assessed relative to vehicle control cultures at each harvest time point (0, 6, 24, or 48 h). […] Images were evaluated at the conclusion of the study to assess changes in cell integrity and account for the effects of chemical exposure on uncharacteristic changes in concentration-dependent gene expression profiles. The results from these determinations of apparent cytotoxicity were annotated (yes/no) alongside the corresponding qNPA data for reference.At the conclusion of each treatment period, hepatocyte cultures (96-well) were washed with 1 volume of HBSS, lysed by addition of 25 ul ArrayPlate lysis buffer (HTG, Tucson, AZ), and 70 ul/well of Denaturation Oil, denatured by incubation at 95C for 10 min, and frozen at approximately -70C until analysis by nuclease protection assay (qNPA) (Roberts et al., 2007). For qNPA analysis, cell lysates were thawed at 50C for approximately 30 min, qNPA probes were added, and samples were incubated at 95C for 10 min to begin the detection process by denaturing the target RNA, dissociating the duplexes and secondary structure hybridization. At the conclusion of the hybridization period, S1 nuclease reagent was added to each sample to digest all nonprotected nucleotides at 50C for 60-90 min. […]

Sequence of Cytochrome P450 3A4 (Homo sapiens) (P08684 whole entry, looked up): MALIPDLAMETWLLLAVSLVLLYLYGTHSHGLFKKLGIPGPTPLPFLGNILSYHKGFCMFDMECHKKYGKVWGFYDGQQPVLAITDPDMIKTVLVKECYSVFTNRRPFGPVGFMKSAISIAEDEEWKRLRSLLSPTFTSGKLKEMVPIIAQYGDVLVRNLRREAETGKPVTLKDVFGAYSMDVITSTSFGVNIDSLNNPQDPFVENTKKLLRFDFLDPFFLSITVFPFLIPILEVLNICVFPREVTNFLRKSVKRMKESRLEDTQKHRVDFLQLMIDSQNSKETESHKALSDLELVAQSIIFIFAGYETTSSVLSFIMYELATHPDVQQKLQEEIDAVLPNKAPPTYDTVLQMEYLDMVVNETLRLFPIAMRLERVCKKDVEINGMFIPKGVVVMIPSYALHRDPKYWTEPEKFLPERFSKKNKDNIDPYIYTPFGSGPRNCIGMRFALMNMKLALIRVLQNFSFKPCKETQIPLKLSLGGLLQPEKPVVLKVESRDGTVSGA

Structure (SMILES)	outcome	AC50
OB(O)O	inactive	–
CCCN(CCC)c1c([N+](=O)[O-])cc(C(F)(F)F)c(N)c1[N+](=O)[O-]	–	7.62 µM (active)
CCCCOC(=O)C(C)Oc1ccc(Oc2ccc(C(F)(F)F)cn2)cc1 (stereo not given)	inactive	–
O=C(O)C1(C(=O)Nc2ccc(Cl)cc2Cl)CC1	inactive	–
CCCN(CCC)C(=O)SCC	inactive	–
S=C([S-])NCCNC(=S)[S-].[Mn+2]	inactive	–
CCCCC(CC)CN1C(=O)C2C3C=CC(C3)C2C1=O (stereo not given)	–	20 µM (active)
CN(C)C(=O)Nc1ccc(Cl)c(Cl)c1	inactive	–
CCOC(=O)C(C)Oc1ccc(Oc2cnc3cc(Cl)ccc3n2)cc1 (stereo not given)	inactive	–
CCNc1nc(N)nc(Cl)n1	inactive	–
Cc1nn(C)c(Oc2ccccc2)c1C=NOCc1ccc(C(=O)OC(C)(C)C)cc1	inactive	–
COc1c(Cl)ccc(Cl)c1C(=O)O	inactive	–
C#CCOC(=O)[C@@H](C)Oc1ccc(Oc2ncc(Cl)cc2F)cc1	inactive	–
Oc1ccc(C(c2ccc(O)cc2)C(Cl)(Cl)Cl)cc1	inactive	–
CCN(Cc1c(F)cccc1Cl)c1c([N+](=O)[O-])cc(C(F)(F)F)cc1[N+](=O)[O-]	–	1.9 µM (active)
COC(=O)c1c(Cl)nn(C)c1S(=O)(=O)NC(=O)Nc1nc(OC)cc(OC)n1	–	6.72 µM (active)
CCOC(=O)[C@H](C)Oc1ccc(Oc2nc3ccc(Cl)cc3o2)cc1	inactive	–
COC(=O)c1cccc(C)c1S(=O)(=O)NC(=O)Nc1nc(OCC(F)(F)F)nc(N(C)C)n1	–	20 µM (active)
CCCCOC(=O)[C@@H](C)Oc1ccc(Oc2ccc(C(F)(F)F)cn2)cc1	inactive	–
c1ccc(Nc2ccccc2)cc1	inactive	–
CC(C)(C)[C@@H](O)[C@@H](Cc1ccc(Cl)cc1)n1cncn1	–	2.15 µM (active)
CCOC(=O)NCCOc1ccc(Oc2ccccc2)cc1	inactive	–
CCCCCOC(=O)COc1cc(N2C(=O)C3=C(CCCC3)C2=O)c(F)cc1Cl	inactive	–
CSC(=O)c1cccc2nnsc12	inactive	–
CC1(C)C(C=C(Cl)Cl)C1C(=O)OCc1cccc(Oc2ccccc2)c1 (stereo not given)	inactive	–
COC(=O)CSc1cc(N=c2sc(=O)n3n2CCCC3)c(F)cc1Cl	–	4.08 µM (active)
CCOC(=O)COc1cc(-n2ncc(C(F)(F)F)c(C)c2=O)c(F)cc1Cl	–	5.32 µM (active)
CCSC(=O)N(CC(C)C)CC(C)C	inactive	–
CCC(C)OC(=O)N1CCCCC1CCO (stereo not given)	inactive	–
COCCO	inactive	–
